An excerpt weighted towards active compounds, which were near 1.6% of everything screened.
HBB splice mod = modulators of hemoglobin beta chain splicing | HBB splicing reporter cell assay, activation; EGFP reporter with mutant IVS2-654 intron; response scale: normalised to 500 nM splice-correcting PNA | Potency, µM (highest dose often 46.1 µM), actives largely listed as activators | 0.06% of 65,000 active | AID 925
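Compounds were applied for 2 days to HeLa EGFP-654 cells, 500/well in Optimem with 2% FCS. The reporter's EGFP is disrupted by mis-splicing of beta-globin intron IVS2-654. Readout: summed well GFP fluorescence from 488 nm laser scanning; reference was 500 nM antisense […] 654 PNA.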
Imprint erasure = genomic imprint erasure induction. mouse ES Peg3-LacZ reporter, beta-gal luminescence, 40 h. Potency, µM (titrated, usually from 60.7 µM), hits mostly activators. 0.02% of 110,000 active. AID 1948
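Readout: BetaGlo luminescence (5 min, room temp) for LacZ from the normally silent maternal Peg3 allele in female Peg3LacZ-Neo ES cells. Cells 300/well, 40 h, 37C, 5% CO2. Data normalized per plate to negative controls.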
p53ts 39C tox = cytotoxicity in p53ts cells at nonpermissive temperature. H1299-p53A138V viability at 39C, ATP luminescence, 24 h. Potency, µM (top dose mostly 46.1 µM), hits mostly cytotoxic. 1.5% of 130,000 active. AID 902; note: nearly all actives have a fitted effect of over 55% in size
p53ts 32C tox = cytotoxicity in p53ts cells at permissive temperature | H1299-p53A138V at 32C, ATP luminescence viability, 24 h | Potency, µM (highest dose often 46.1 µM), hits mostly cytotoxic | 0.93% of 130,000 active; note: nearly all actives have a fitted effect of over 55% in size
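Cells: H1299 p53ts (A138V), 600/well, pre-incubated 16–30 h at 37C. Cpd up to 46 uM, 24 h, 32C. Readout: ATPlite luminescence, 20 min RT. Normalization: DMSO vs tamoxifen 100 uM. AC50 by Hill equation.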
UbGFP stabilizer = ubiquitin-GFP accumulation via proteasome inhibition; Ubiquitin-GFP reporter cells, proteasome inhibition, GFP fluorescence; response scale: untreated = 0%, 10 µM MG-132 = 100%; Potency, µM (doses to about 45.9 µM), actives largely listed as activators; 67,000 tested, under 10 active; AID 526; active = well fitted activation curve with a large enough effect, not every such curve was filed as active; inconclusive = small, poorly fitted or top-dose-only effect, or another doubt; inactive = no such curve, though single readings can be large or run the other way
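U2OS Ub(G76V)-GFP reporter; O/N plating, 0.5% FBS; cpd 46 uM–2.9 nM, 4 h, 37 °C; GFP+ cell count, 488/515 nm; norm. to basal vs 10 uM MG-132; CRC fit.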
Epigenetic mod = epigenetic GFP locus derepression in mouse cells | mouse C127i GFP locus derepression, cytometry, 30 h | Potency, µM (doses to about 46.1 µM) | 0.09% of 68,000 active | AID 597
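Murine C127i mammary cells carrying a silenced, stably integrated CMV-driven GFP reporter were treated with compound for 30 hours at 37 C. After PBS washes, GFP-positive cells were counted by laser-scanning microplate cytometry.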
Hits are given with their value; . = inactive; ? = inconclusive; / = not tested or not shown; [ ] = dose if it differs, or a comment. Unless noted, calls come from the whole dose curve; as a rule, active = well fitted curve in the direction sought with a large enough effect; inconclusive = small, poorly fitted or top-dose-only effect, or another doubt; inactive = no such curve, though single readings can be large; an effect the other way counts as inactive or inconclusive.

SMILES | HBB splice mod | Imprint erasure | p53ts 39C tox | p53ts 32C tox | UbGFP stabilizer | Epigenetic mod
Cc1ccc(-n2nnc(-c3nsc(NC(=O)c4cccc(Cl)c4)n3)c2C)cc1C | / | .[10.9 µM] | . | . | / | /
O=c1c(-c2cc(F)cc(F)c2)nc2cnc(N3CCNCC3)nc2n1Cc1ccc(F)cc1 | . | . | ? | ? | . | .[9.22 µM]
CNC(=O)C1CCC(Cn2c(=O)c3sccc3n(CC(=O)NCc3ccc(OC)cc3)c2=O)CC1 (stereo unspecified) | / | .[10.9 µM] | . | . | / | /
CC(C)CS(=O)(=O)c1oc(-c2ccc(F)cc2)nc1S(=O)(=O)c1ccccc1 | / | .[10.9 µM] | 2.51µM | 10µM | / | /
Nc1ccc2nc(-c3ccc(O)cc3)sc2c1 | / | .[10.9 µM] | 0.63µM | 0.63µM | / | /
CC(=O)c1cccc(NC(=O)c2cc(-c3ccc4c(c3)OCCO4)on2)c1 | / | .[10.9 µM] | 2.5µM | 1.3µM | / | /
CCc1ccc(-n2nnc(-c3nsc(NC(=O)c4ccccc4Cl)n3)c2C)cc1 | / | .[10.9 µM] | . | . | / | /
C=CC(C1=CC(=O)C(OC)=CC1=O)c1ccccc1 (stereo unspecified) | / | . | . | 13µM | / | /
O=C(c1cnc(N2CCOCC2)c2ccccc12)N1CCN(c2ccccc2)CC1 | / | .[10.9 µM] | . | . | / | /
CCCCCCCN(C(=O)CCl)c1ccccc1C | / | / | 25µM | ? | / | /
O=c1c(-c2ccc3c(c2)OCCO3)coc2cc(O)cc(O)c12 | . | . | 7.9µM | 13µM | . | .
Nc1cccc(-c2nc3ccc(N)cc3s2)c1 | . | . | 3.2µM | 3.2µM | . | .
Cc1ccc(-n2ncc3c(NC4CCCCC4)ncnc32)cc1Cl | / | .[10.9 µM] | ? | ? | / | /
Cc1ccc(O)c(NC(=O)c2cc(-c3ccc4c(c3)OCO4)on2)c1 | / | .[10.9 µM] | ? | ? | / | /
FC(F)(F)c1cc(CO[C@@H]2CCCN[C@H]2c2ccccc2)cc(C(F)(F)F)c1 | . | / | 20µM | ? | . | .
COc1ccc(OC)c(-c2nnc3n(CCc4ccccc4)c(=O)c4ccccc4n23)c1 | / | .[10.9 µM] | 12.6µM | . | / | /
O=CC(=O)c1ccccc1 | . | . | . | .[1.84 µM] | / | /
Cc1oc2ccc(O)c(CN(C)Cc3ccccc3)c2c1C(=O)Nc1cccc(C(F)(F)F)c1 | / | .[10.9 µM] | 20µM | 14µM | / | /
CCN(C(=O)c1ccc(C(=O)N(CC)c2ccccc2C)cc1)c1ccccc1C | / | .[10.9 µM] | . | . | / | /
CCOc1ccc(NC(=O)c2sc3nc4c(cc3c2N)CCCCCC4)cc1 | / | .[10.9 µM] | 13µM | ? | / | /
Cc1ccccc1NC(=O)Cn1c(=O)n(Cc2ccc3c(c2)OCO3)c(=O)c2ccccc21 | / | .[10.9 µM] | . | . | / | /
C=CCNc1ncnc2c1cnn2-c1cccc(C)c1 | . | . | ? | ? | . | /
COc1ccc(-c2ccc3c(N)c(C(=O)c4ccc(OC)c(OC)c4)sc3n2)cc1 | / | .[10.9 µM] | ? | . | / | /
CCN(c1ccccc1)c1ncnc2c1cnn2-c1ccc(OC)cc1 | / | .[10.9 µM] | 12.6µM | ? | / | /
CCc1ccc(C2=C(C)C(N3CCC(C(=O)Nc4ccc(F)cc4)CC3)=NS2(=O)=O)cc1 | / | .[10.9 µM] | 10µM | ? | / | /
SMILES | HBB splice mod | Imprint erasure | p53ts 39C tox | p53ts 32C tox | UbGFP stabilizer | Epigenetic mod
CCCOC(=O)Nc1nc2ccccc2o1 | / | / | ? | 10µM | . | .
COC(=O)c1ccc(Cn2nnc3c(=O)[nH]c(C4CCCN(S(=O)(=O)c5cccc(Cl)c5)C4)nc32)cc1 (stereo unspecified) | / | ? | . | . | / | /
COc1ccc(C(=O)NC(c2ccccc2Cl)c2cc(Cl)c3cccnc3c2O)cc1 (stereo unspecified) | / | .[10.9 µM] | 2.5µM | . | / | /
Cc1ccc(Cl)cc1N1CCN(C(=O)c2ccc3c(c2)N(Cc2ccc(F)cc2)CCS3)CC1 | / | .[10.9 µM] | . | . | / | /
N#Cc1c(C(F)(F)F)cc(-c2ccco2)nc1SCc1ccncc1 | . | . | . | . | . | .
CCCCCCCC/C=C\CCCCCCCC(=O)N[C@@H](CO)Cc1ccc(O)cc1 | / | . | 32µM | ? | . | .
CCCC[C@H](CC)CN=C(N)NC(N)=NCCCCCCN=C(N)NC(N)=NC[C@@H](CC)CCCC | . | . | 13µM | . | . | .
COc1ccc(Cn2c(=O)c3ccccc3n3c(-c4cccc(OC)c4OC)nnc23)cc1 | / | .[10.9 µM] | . | . | / | /
CC1(C)CCCC(C)(C)N1CC(O)COCCOc1ccc(Br)cc1 (stereo unspecified) | / | / | 4.5µM | ? | / | /
COc1cccc(-c2nc(SCc3cc(=O)c4cc(Cl)ccc4[nH]3)n[nH]2)c1 | / | .[10.9 µM] | . | . | / | /
Cc1ccnc(NC(=O)/C=C/c2cccs2)c1 | / | / | 7.1µM | / | / | /
CCc1ccc(NC(=O)CCCc2nnc3n(C(C)CC)c(=O)c4sccc4n23)cc1 (stereo unspecified) | / | .[10.9 µM] | . | . | / | /
O=C(Nc1ccc(C(F)(F)F)cc1)c1cc(S(=O)(=O)NC2CCCCC2)ccc1F | / | .[10.9 µM] | 10µM | . | / | /
Cc1ccc2c(c1)C(=O)C(=O)N2Cc1ccc(OC(C)C)cc1 | / | .[10.9 µM] | 16µM | ? | / | /
COc1ccc(OC)c(NC(=O)C2CCCN(S(=O)(=O)c3ccc4[nH]c(=O)ccc4c3)C2)c1 (stereo unspecified) | / | .[10.9 µM] | . | . | / | /
O=C(NCc1cccc(F)c1)c1ccc(NC(=O)c2nsc3ccccc23)cc1 | / | .[10.9 µM] | 10µM | 11µM | / | /
CCCCCCNC(=O)c1c[nH]c2ccc(S(=O)(=O)N(C)c3ccc(C(C)C)cc3)cc2c1=O | / | ? | . | . | / | /
CC(C)c1ccc(NC(=O)C(NS(=O)(=O)c2ccc3c(c2)CCC(=O)N3)c2ccccc2)cc1 (stereo unspecified) | / | .[10.9 µM] | . | . | / | /
COc1ccc(C(=O)Nc2ccc(-c3nc4ncccc4o3)cc2)cc1 | / | .[10.9 µM] | . | . | / | /
Cc1ccn2cc(C(=O)Nc3ccc4c(c3)OCCO4)nc2c1 | . | . | 13µM | 13µM | . | .
Cc1ccc(C(=O)c2cn(Cc3ccc(Cl)cc3)c3nc(C)ccc3c2=O)cc1 | / | .[10.9 µM] | . | . | / | /
COC(=O)C1=C(CS(=O)(=O)c2cc(Cl)ccc2OC)NC(=O)NC1c1ccccc1 (stereo unspecified) | / | .[10.9 µM] | . | . | / | /
COc1ccc(C2c3c(n(C)c4ccccc34)C(=O)N2CC(=O)Nc2ccc(C)cc2Cl)cc1 (stereo unspecified) | / | .[10.9 µM] | . | . | / | /
CCOc1ccc(NC(=O)c2ccccc2O)cc1 | . | . | 7.9µM | 7.9µM | . | .
COc1ccc(NC(=O)c2ccc3c(=O)n4nc(Nc5ccccc5C)sc4nc3c2)cc1Cl | / | .[10.9 µM] | 7.9µM | 10µM | / | /
N#Cc1c(NC(=O)c2nc3ncccn3n2)sc2c1CCCCC2 | . | . | 12.6µM | 12.6µM | . | .
COc1ccc(CCNC(=O)c2cc(Nc3cc(C)cc(C)c3)nc3ccccc23)cc1OC | / | .[10.9 µM] | ? | . | / | /

High-throughput results deposited in PubChem by National Center for Advancing Translational Sciences (NCATS).
